High-throughput results deposited in PubChem BioAssay by National Center for Advancing Translational Sciences (NCATS).
Only some compounds are listed: those with a hit (about 6.8% of all), similar ones and a draw of the others.
PTAP TSG101 blk – blocks PTAP/TSG101 interaction to inhibit HIV-1 budding; Potency, µM (highest dose often 115 µM), without a hit: top-dose activity change, negative = inhibition, usual class: inhibitors; AID 493005; Q99816; 340,000 tested, under 10 active; Fluorescence polarization, FITC-PTAP peptide / Tsg101 binding; active = well fitted inhibition curve with a large enough effect in the main read-out, with a control signal flat, not every such curve was filed as active; inconclusive = small, poorly fitted or top-dose-only effect, or effect the other way, or a change in a side signal; inactive = no such curve, though single readings can be large or run the other way; also: % of control where 0% means no effect
Target sequence (Q99816 whole entry, looked up): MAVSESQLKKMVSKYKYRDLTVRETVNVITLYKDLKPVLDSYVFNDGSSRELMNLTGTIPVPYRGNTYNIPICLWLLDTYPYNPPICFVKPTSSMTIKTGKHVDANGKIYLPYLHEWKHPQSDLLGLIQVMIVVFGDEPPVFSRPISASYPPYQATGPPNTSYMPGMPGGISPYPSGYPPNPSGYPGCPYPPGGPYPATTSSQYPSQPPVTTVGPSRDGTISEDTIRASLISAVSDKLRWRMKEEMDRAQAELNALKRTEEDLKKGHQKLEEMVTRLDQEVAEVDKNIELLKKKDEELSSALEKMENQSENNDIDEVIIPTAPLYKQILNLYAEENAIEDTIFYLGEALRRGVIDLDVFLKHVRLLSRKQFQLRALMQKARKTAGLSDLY
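Fluorescence polarization binding of Tsg101 binding domain (10 uM final) to FITC-labeled PTAP peptide (50 nM final) in HEPES pH 7.5 buffer with NaCl, Tween 20, EDTA, TCEP. Compounds added before peptide; binding 20 min at RT.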
SW480 rereplic – induces DNA re-replication in SW480 colon adenocarcinoma cells; hit rate 1.8% among 340,000; SW480 DNA re-replication, Hoechst DNA content imaging, 48 h; Potency, µM (titrated, usually from 46.1 µM), for inactives: at the highest dose re-replication activation, actives largely listed as activators; also: % of control where 0% means no effect; nearly all actives have a fitted effect of over 55% in size
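First, 250 cells per well were seeded. Next, compound or vehicle (23 nL) was pinned in, plates sat 48 hr at 37 C. Finally Hoechst was added for 40 min before fluorescence scanning.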
KB-V1 MDR tox – KB-V1 MDR subline cytotoxicity | KB-V1 MDR cells viability, CellTiter-Glo, 72 h | Potency, µM (top dose mostly 46.1 µM), hits mostly cytotoxic | hit rate 3.4% among 400,000 | AID 1347076; also: % is scaled to controls: 0 for no effect and ±100 for the full control effect; nearly all actives have a fitted effect of over 60% in size
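Readout: CellTiter-Glo luminescence, 10 min after addition. Cells: KB-V1 MDR subline, 72 h at 37 degrees C with compound. Analysis: corrected, normalized data fitted to concentration-effect curves.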
PINK1 expr mod – changes PINK1 expression | Potency, µM (doses to about 76.6 µM), inactives show at the top dose activation (PINK1 increase), usual class: activators | hit rate 0.2% among 410,000 | PINK1 immunofluorescence, high-content cytometry, 24 h; active = well fitted activation curve with a large enough effect; inconclusive = small, poorly fitted or top-dose-only effect; cell line not stated here; also: % of control where 0% means no effect; nearly all actives have a fitted effect of over 65% in size
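Stable cell line treated 24 h with compounds at 5 concentrations (CCCP controls), then fixed and immunostained for PINK1 plus nuclear and cell stains; PINK1 immunofluorescence quantified by laser-scanning microplate cytometry.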
MCF10A rereplic – inducers of DNA re-replication in MCF 10A breast cells; MCF 10A DNA re-replication, Hoechst nuclear intensity, 48 h; Potency, µM (top dose mostly 46.1 µM), inactives show top-dose activity, positive = re-replication, hits mostly activators; hit rate 2.9% among 350,000; AID 624296; also: % of control where 0% means no effect; nearly all actives have a fitted effect of over 50% in size
KB-3-1 cytotox – kills parental KB-3-1 adenocarcinoma cells; KB-3-1 viability, CellTiter-Glo ATP luminescence, 72 h; Potency, µM (doses to about 46.1 µM), actives largely listed as cytotoxic; hit rate 1.4% among 400,000; AID 1347075; also: % is scaled to controls: 0 for no effect and ±100 for the full control effect; nearly all actives have a fitted effect of over 60% in size
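Parental KB-3-1 adenocarcinoma cells in phenol-red-free DMEM with 10% FBS were pin-treated with compounds at several concentrations, incubated 72 h at 37 °C, and viability read by CellTiter-Glo luminescence; concentration-effect curves were fitted after normalization.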
An asterisk follows results filed as active; i = inactive; ? = inconclusive; · = not tested or not shown; [ ] = dose if it differs, or a comment. Unless noted, calls follow the shape of the dose curve; as a rule, active = well fitted curve in the direction sought with a large enough effect; inconclusive = small, poorly fitted or top-dose-only effect, or another doubt; inactive = no such curve, though single readings can be large; an effect the other way counts as inactive or inconclusive. Potency is read from the fitted curve at half-maximal effect.

SMILES | PTAP TSG101 blk | SW480 rereplic | KB-V1 MDR tox | PINK1 expr mod | MCF10A rereplic | KB-3-1 cytotox
COc1ccc(-c2cc3ccccc3c(=O)o2)cc1 | · | · | ? | -0.7% | · | i
O=[N+]([O-])c1ccccc1-c1ccc(/C=N/n2cnnc2)o1 | · | -1.4% | ? | -0.8%[38.3 µM] | -5.8% | i
COc1ccc(NC(=O)C2Cc3c(-c4ccc5c(c4)OCO5)ccnc3O2)cc1 (stereo not drawn) | · | · | ? | 5.0% | · | 9.2µM*
C=C(C)COc1ccc(-c2ncncc2-c2ccc(Cl)cc2)c(O)c1 | -3.0% | -4.1% | i | 29.2% | 14.6µM* | i
Cc1ccc(-n2c(C)cc(/C=N/NC(=O)c3ccc(CN4CCOCC4)cc3)c2C)cc1 | -5.3% | 7.7% | 16.4µM* | 8.4%[38.3 µM] | 22.2% | i
CCCCNC(=O)Cn1cnc([N+](=O)[O-])n1 | -5.1% | 7.31µM* | ? | 2.2% | 0.7% | i
CCOC(OCC)c1cn(Cc2ccc(C(=O)c3ccccc3)cc2)nn1 | 0.0% | 126.8% | ? | 7.3% | ? | 18.4µM*
CC(C)n1cc(/C=N\NC(=O)c2cc3c(ccc4ccccc43)o2)c2ccccc21 | 1.2% | 1.1% | i | 0.9% | ? | i
COc1ccc(N2CCN(C(=O)C3CCN(S(=O)(=O)c4cnc[nH]4)CC3)CC2)cc1 | · | · | ? | 1.0% | · | i
C=C(C(=O)c1ccccc1)C(NC(C)(C)C)c1ccccc1 (stereo not drawn) | -0.6% | 2.91µM* | ? | -6.8% | 1.84µM* | 3.66µM*
C/C(=N\NC(=O)CNC(=O)c1cccs1)c1ccc(Cl)c(Cl)c1 | 0.9% | 3.66µM* | i | 2.1% | ? | i
COc1ccc(CCc2cc(OC)c(OC)c(OC)c2)cc1 | -1.5% | ? | 2.59µM* | 7.3% | 1.84µM* | 0.517µM*
Cc1cc(NC(=O)CCNS(=O)(=O)c2ccc3c(c2)CCCC(=O)N3)ccc1Br | · | · | i | 0.4% | · | i
COC(=O)c1ccc2c(=O)n(CC3CCCO3)c(SCC(=O)Nc3ccccc3OC)nc2c1 (stereo not drawn) | -3.4% | 4.5% | 3.26µM* | 0.4% | 7.2% | i
O=C(CC(Sc1ccc(Br)cc1)C(=O)O)c1ccc(F)cc1 (stereo not drawn) | -1.5% | ? | i | 0.9% | 23.1µM* | i
Cc1ccc(-c2cc3ncc4c(n3n2)-c2cc(Cl)ccc2OC4)cc1 | · | · | i | -0.5% | · | i
CC(C)OC(=O)c1ccccc1C(=O)c1ccc(N)c([N+](=O)[O-])c1 | -5.9% | -2.2% | ? | 2.3% | 4.3% | i
Cc1nc(NC(=O)c2cccc(-c3cc4ccccc4oc3=O)c2)ccc1Br | 1.0% | -1.5% | ? | -1.1% | 20.6µM* | ?
CCCCNc1ncnc2c1cnn2Cc1ccc(Cl)cc1 | -3.0% | ? | i | 2.3% | ? | ?
Cc1ccc(S(=O)(=O)c2cn(C)c3cc(N4CCCC4)c(F)cc3c2=O)c(C)c1 | · | · | i | 2.1% | · | i
CCOc1ccc(NC(=O)CCS(=O)(=O)c2ccc3c(c2)n(C)c(=O)c(=O)n3C)cc1 | · | · | · | 1.0% | · | ·
CC(C)n1c(C(=O)OCC(=O)NCc2ccc3c(c2)OCO3)cc2occc21 | -2.4% | 16.3% | i | -4.2%[38.3 µM] | 1.8% | i
C/C(=C(/CCO)SSCC1CCCO1)N(C=O)Cc1cnc(C)nc1N (stereo not drawn) | -0.2% | -5.5% | i | 1.1% | ? | i
CCCCCCn1c(N2CCN(c3cccc(Cl)c3)CC2)nc2c1c(=O)[nH]c(=O)n2C | 0.0% | -2.1% | 16.4µM* | 5.5% | ? | ?
COc1cccc(-c2cc(=O)c3cc(NC(=O)c4ccc(N(C)C)cc4)ccc3[nH]2)c1 | -3.0% | 0.581µM* | i | 18.0% | 0.411µM* | i
SMILES | PTAP TSG101 blk | SW480 rereplic | KB-V1 MDR tox | PINK1 expr mod | MCF10A rereplic | KB-3-1 cytotox
C=C(C)COc1ccc(-c2[nH]ncc2-c2ccc(Br)cc2)c(O)c1 | -5.9% | 20.6µM* | 11.6µM* | -2.6% | 9.2µM* | 5.8µM*
CCOc1cc(-c2c(C#N)c(N)nc3c2CCCC3C)ccc1O (stereo not drawn) | -5.7% | ? | 18.4µM* | 4.4% | ? | ?
C/C(=N\NC(=O)c1ccccc1O)c1ccc(NC(=O)Cc2ccccc2)cc1 | -1.6% | 11.6µM* | 16.4µM* | 3.9% | -2.2% | ?
COc1cc(C=C2C(=O)C=CC2=O)ccc1O | · | · | i | -0.7% | · | 20.6µM*
COCCN(Cc1nnc(-c2cccs2)o1)C(=O)c1cccc(S(=O)(=O)N2CCOCC2)c1 | -6.0% | -12.8% | i | 0.8% | -17.1% | i
CCn1c(=O)c2c(nc(SCc3ccccn3)n2C)n(C)c1=O | -0.9% | -8.7% | 14.6µM* | -2.2% | -4.8% | ?
O=C1C2C3C=CC(CNS(=O)(=O)c4ccccc4[N+](=O)[O-])(O3)C2C(=O)N1c1ccccc1 (stereo not drawn) | -7.6% | ? | ? | -1.9% | 20.6µM* | i
CC(=O)C(Cl)C(=O)Nc1ccccc1 (stereo not drawn) | -0.7% | ? | i | 3.6% | ? | 20.6µM*
Cc1ccc(-n2nc(C(=O)N3CCCCC3C)c(=O)n(C)c2=O)cc1 (stereo not drawn) | · | · | i | -0.2% | · | i
COc1ccccc1N1CCN(c2cc(=O)n(-c3ccccc3Cl)c(=O)[nH]2)CC1 | -3.5% | 12.3% | ? | -0.3%[38.3 µM] | ? | ?
COc1cc(/C=C/C(=O)N2CCCN(C(=O)/C=C/c3cc(OC)c(OC)c(OC)c3)CC2)cc(OC)c1OC | -2.9% | ? | i | 1.7% | -7.5% | ?
COc1ccc(-c2n(CC(=O)OC3CC(C)CCC3C(C)C)c3ccccc3[n+]2C)cc1 (stereo not drawn) | 1.7% | -37.4% | ? | ? | ? | ?
COc1cccc(OC)c1C(=O)Nc1ccc(N2CCN(C(=O)c3cccs3)CC2)cc1 | · | -4.2% | i | -0.4% | -4.7% | i
COc1ccc(-n2cc(CNCCc3nc(C)cc(C)n3)c(-c3ccccc3Cl)n2)cc1 | -2.5% | -0.9% | ? | 0.0% | ? | i
CCOc1ccc(-c2cc(CCCC(=O)NCCc3ccc(SC)cc3)no2)cc1 | · | · | i | 2.1% | · | i
c1ccc(-n2ncc3c(NCc4ccco4)ncnc32)cc1 | -9.1% | 20.6µM* | i | 5.9% | 12.6µM* | i
